This is a sample that favours compounds with a hit; in the whole collection about 0.9% have one here.
PPARg SRC-1 ag = agonists of human PPARgamma SRC-1 coactivator recruitment; P37231; PPARgamma-SRC-1 coactivator recruitment biochemical assay; activation, % at 8 µM; actives 0.41% (n = 200,000); in the data active = activation above about 19%;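 note: 0% = DMSO and 100% = reference agonist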
Target sequence (P37231 whole entry, looked up): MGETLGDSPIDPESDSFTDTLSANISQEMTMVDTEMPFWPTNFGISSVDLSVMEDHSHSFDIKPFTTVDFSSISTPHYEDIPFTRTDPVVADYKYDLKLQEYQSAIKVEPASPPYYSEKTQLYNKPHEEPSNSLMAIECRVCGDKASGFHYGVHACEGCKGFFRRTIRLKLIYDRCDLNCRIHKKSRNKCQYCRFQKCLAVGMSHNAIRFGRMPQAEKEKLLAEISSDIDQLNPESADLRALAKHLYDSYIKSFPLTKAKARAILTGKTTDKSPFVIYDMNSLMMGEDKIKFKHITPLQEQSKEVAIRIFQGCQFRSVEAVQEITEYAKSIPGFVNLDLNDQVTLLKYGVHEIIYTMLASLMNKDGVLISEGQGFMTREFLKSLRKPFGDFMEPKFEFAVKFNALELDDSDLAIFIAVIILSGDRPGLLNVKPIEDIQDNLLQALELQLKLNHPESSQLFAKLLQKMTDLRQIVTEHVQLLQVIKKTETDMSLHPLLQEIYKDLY
PPARg SRC2 recr = agonists of SRC-2 recruitment by human PPARgamma. PPARgamma LBD-SRC-2 recruitment, biochemical. activation, % at 8 µM. actives 0.34% (n = 200,000). AID 1032; in the data active = activation above about 22%;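 note: 0% = vehicle and 100% = reference agonist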
PPARg SRC-3 ag = agonists of human PPARgamma SRC-3 coactivator recruitment; P37231; biochemical PPARgamma/SRC-3 coactivator recruitment assay; activation, % at 8 µM; actives 0.26% (n = 200,000); in the data active = activation above about 23%;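 note: 0% = DMSO and 100% = reference agonist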
SRC3 TRFRET art = TR-FRET artefact, counter-screen to PPARgamma/SRC-3 agonist assay; PPARgamma/SRC-3 format; hits give high values; TR-FRET ratio at 8 µM; actives 0.39% (n = 99,000); AID 1048
SRC1 TRFRET art = flags TR-FRET format artefacts in PPARgamma SRC-1 recruitment agonist screen; TR-FRET detection artefact counter-screen, emission ratio; hits give high values; TR-FRET ratio at 8 µM; actives 0.34% (n = 99,000); AID 1051; in the data active = TR-FRET ratio above about 2300
TR-FRET SRC-2 ct = counter-screen for PPARgamma SRC-2 recruitment agonists: TR-FRET artefact. hits give high values. TR-FRET ratio at 8 µM. actives 0.4% (n = 200,000)
Active calls of the source: *; · = no result shown. Cut-off read from the data, not from the text of the source, unless noted: active = TR-FRET ratio above about 2000; inactive = the rest.

SMILES	PPARg SRC-1 ag	PPARg SRC2 recr	PPARg SRC-3 ag	SRC3 TRFRET art	SRC1 TRFRET art	TR-FRET SRC-2 ct
CCN(CC)c1ccc(/C=c2\sc3nc4ccccc4n3c2=O)c(O)c1	13	6	7	4506*	5472*	3056*
CNC(=S)N1N=C(c2ccccc2)CC1c1ccccc1Cl (stereo unspecified)	13	14	12	2267*	2109	1821
Cc1ccc(NC(=O)COc2ccc(S(=O)(=O)N3CCOCC3)cc2)cc1	-10	0	-10	·	·	1498
S=c1[nH]nc(-c2ccccc2)n1C1C=CCCC1 (stereo unspecified)	5	3	-4	1754	2316*	1669
N#Cc1ccccc1Sc1ccccc1C(=O)OCC(=O)NC12CC3CC(CC(C3)C1)C2	0	-11	1	3416*	2330*	2682*
S=c1nc(SCc2ccccc2)[nH]c2ccccc12	-2	21	15	2007	2318*	2041*
O=c1c2c3c(sc2ncn1/N=C/c1ccc([N+](=O)[O-])o1)CCCC3	8	-6	-4	·	·	1512
Cc1occc1C(=O)N/N=C/c1ccc(Br)s1	22*	6	7	1760	1992	1634
CCSc1ccccc1C(=O)N1CCN(Cc2ccc3c(c2)OCO3)CC1	0	4	8	·	·	1434
CCOC(=O)CSc1nnc(-c2cccs2)n1-c1ccccc1	6	6	6	·	·	1676
O=C1OCCN1C(=O)[C@H]1[C@H](c2ccc(Cl)cc2)C(c2cccc(Cl)c2)=NN1c1ccccc1	11	16	8	2817*	3296*	2617*
Cc1ccccc1NC(=S)N(CCCN1CCCCC1)Cc1ccco1	-4	-4	0	1580	1866	1704
COc1cccc(C2C(C(=O)c3cc4ccccc4o3)=C(O)C(=O)N2CCN(C)C)c1OC (stereo unspecified)	18	20	28*	·	·	1961
FC(F)(F)c1cccc(NC(=S)NCc2ccc(Cl)cc2)c1	6	3	6	2072*	1768	1667
CCOC(=O)CSc1c(-c2ccc(Cl)cc2)[nH]c2ccccc12	14	15	12	2441*	2190	1904
COc1ccc(NCCNc2ccc(OC)cc2)cc1	20*	2	4	·	·	1802
CCOC(=O)C1=C(O)/C(=C\c2cc(C)n(-c3ccc(F)cc3)c2C)N=C1C	9	17	5	1692	2052	1694
Cc1ccc(-c2cn(-c3ccccc3)c(SCC(=O)NC3CCS(=O)(=O)C3)n2)cc1C (stereo unspecified)	1	-2	0	1627	1801	1596
O=c1[nH]n(-c2ccccc2)c(=O)c2ccccc12	20*	2	4	1715	1771	1664
CCCCC1(C(=O)OCC)CC(CSC(=N)N)OC1=O (stereo unspecified)	0	3	-2	1466	1668	1638
Cc1ccc(S(=O)(=O)N2CCCN(c3nc4cc(C)ccc4cc3C#N)CC2)cc1	-4	-5	11	·	·	3009*
CCCCN(C)C(=O)c1nc2ccccn2c1CN1CCN(C(=O)c2cccs2)CC1	2	3	4	1473	1784	1497
O=C(c1ccc(Cn2c(=S)[nH]c3cc4c(cc3c2=O)OCO4)cc1)N1CCN(c2ccccc2)CC1	18	-1	2	1780	2110	1767
O=S(=O)(Cc1ccccc1Cl)NCCc1ccccc1	8	-6	4	1452	1783	1562
Cc1cc2ccccc2n1CCNC(=O)c1ccccc1	3	7	7	·	·	1939
SMILES	PPARg SRC-1 ag	PPARg SRC2 recr	PPARg SRC-3 ag	SRC3 TRFRET art	SRC1 TRFRET art	TR-FRET SRC-2 ct
CCOc1ccc(CCNC(=O)COc2cc(=O)n(C)c3ccccc23)cc1OCC	-8	-10	-5	1439	1630	1368
COc1ccc(-n2nnnc2SCC(=O)c2cc3ccccc3o2)cc1	7	1	2	·	·	2072*
Cc1ccc(NC(=S)N2CCSC2c2cccs2)cc1 (stereo unspecified)	0	4	1	1339	1484	1641
COc1ccc(CN2CCNC(=O)C2CC(=O)N(C)Cc2ccon2)c(OC)c1 (stereo unspecified)	7	1	4	1459	1800	1330
Cc1ccc2nc(N3CCN(C)CC3)c(C#N)cc2c1	3	-4	-2	·	·	1378
COc1ccccc1-c1cc(-c2ccccc2)nc(SC(C(N)=O)c2ccccc2)c1C#N (stereo unspecified)	8	7	-1	·	·	3201*
CCn1ccnc1[C@@H]1C[C@H]2CN(c3ccccc3OC)C(=O)[C@]23CCCN13	-2	-5	-1	1459	1721	1559
N#CC1=C(S)N(c2ccccc2)C(c2ccc(-c3cccc(Cl)c3)o2)NC1=O (stereo unspecified)	6	10	4	1991	2388*	1822
CC(C)(C)CN1CCNC(=O)C1CC(=O)NCCN1CCCc2ccccc21 (stereo unspecified)	3	-1	0	1508	1649	1481
c1cncc(-c2nc(N3CCOCC3)c3ccccc3n2)c1	-12	-2	3	·	·	1467
Cc1ccc(S(=O)(=O)Nc2ccc(-c3csc(-c4ccccc4)n3)cc2)cc1	12	6	6	2149*	2042	1791
COc1ccc(C2CC(c3ccccc3)=NN2C(=O)COC(=O)c2cccc(S(=O)(=O)N(C)C)c2)cc1 (stereo unspecified)	6	5	8	2064*	2411*	2075*
N#Cc1ccccc1CSc1nc2ncc(Br)cc2[nH]1	4	16	3	1759	1936	1754
CCOc1ccccc1Nc1nnc(SCC(=O)Nc2nc(-c3ccc(OC)cc3)cs2)s1	6	7	7	1775	2149	2038*
COc1ccc(-c2cc(-c3ccccc3)c(C#N)c(SCC(=O)Nc3ncc(C)s3)n2)cc1	3	6	8	2402*	2146	1634
CCc1ccc2oc(C(=O)Nc3ccc(S(N)(=O)=O)cc3)c(C)c2c1	1	8	3	1772	2324*	1875
CCN(CC)c1ccc(C=Nc2cc(C)ccc2C)c(O)c1	21*	8	3	1646	2287	1541
Cc1oc2ccc(OC(=O)COc3c(F)c(F)c(F)c(F)c3F)cc2c1C(=O)OC(C)C	12	11	1	1635	1598	2175*
CC(=O)c1ccc(NC(=O)C2C3C=CC(C3=C(c3ccccc3)c3ccccc3)C2C(=O)O)cc1 (stereo unspecified)	7	2	-2	1573	1828	1645
CCSc1nc2c(c(=O)[nH]c(=O)n2C)n1C	8	15	4	·	·	1656
Cn1cc(/C=N/n2cnc3sc4c(c3c2=O)CCCC4)c2ccccc21	7	2	10	·	·	1972*
COc1ccc(-c2nc(N3CCCCCC3)sc2C(=O)c2ccccc2)cc1	12	16	13	·	·	2098*
CC(C)N(C)C(=O)C(=O)c1cccn1-c1cccc(Cl)c1C#N	8	7	6	1624	2315*	1459
